These results are taken from PubChem BioAssay.

The nature of experiment [1]: inhibitors of TNFa-induced NFkB p65 translocation, primary screen, imaging, HUVEC, MLSMR starter and 10KST1 sets (AID 438;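 active = inhibition above 20% together with a positive visual image hit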;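 also: compound added about 3h40 before a 20 min TNFalpha stimulation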;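 as to inhibition: signal is the nuclear over cytoplasmic p65 intensity ratio per well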). Conditions: HUVEC TNFa-induced p65 nuclear translocation; cell count: measured here: nuclei count (cytotoxicity indicator), at 2.08 µM; inhibition: at 2 µM, stronger effect = higher value, 0% TNFa-plus-vehicle, 100% no-TNFa wells.
Experiment [2] is described as follows: inhibitors of E-selectin induction by TNFa, primary screen, imaging, HUVEC, immunofluorescence, MLSMR starter and 10KST1 sets (AID 487;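 active = visually confirmed hit in the image check and inhibition above 20%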;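 as to inhibition: signal is fraction of cell area covered by stained E-selectin grains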;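 as to nuclei count: 100% = median nuclei count of all wells on the same plate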). Conditions: HUVEC TNFalpha-induced E-selectin immunofluorescence imaging, at 2 µM; inhibition: stronger effect = higher value; nuclei count: measured here: cell number, toxicity.
Experiment [3] is described as follows: DUSP6 inhibitors restoring Erk phosphorylation by chemical complementation, primary imaging in DUSP6-transfected HeLa (AID 609;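 active = compounds giving at least 50% inhibition in the cell-based MKP-3 phosphatase rescue imaging test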;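 as to inhibition: phospho-Erk level distribution per well compared with pooled transfected vehicle control wells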). Conditions: HeLa MKP-3 transfected, phospho-Erk imaging KS statistic, at 10 µM, cells stimulated with TPA for 15 min.
The target in experiment [4] is Dual specificity protein phosphatase 6 (Homo sapiens) (UniProt Q16828). The experiment is described as above. Conditions: HeLa MKP-3 transfected, phospho-Erk imaging KS statistic; at 10 µM; stronger effect = higher value; cells stimulated with TPA for 15 min.
In experiment [5] the target is Voltage-gated potassium channel subunit beta-2 (Rattus norvegicus) (UniProt P62483). As to the kind of experiment: KvBeta enzyme negative modulators, primary screen, biochemical, NADPH fluorescence (AID 622;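 active = fluorescence slope higher than the sample average by over 3 SD, cut at about -0.22 in these data, passing the limit was not always enough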;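 also: slope of raw intensity against log time taken from 70 to 1610 s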). Conditions: recombinant KvBeta, 4-cyanobenzaldehyde reduction, at 10 µM, stronger effect = higher value.
The target is the same in experiment [6]. As to the kind of experiment: KvBeta positive modulators, primary screen, biochemical, NADPH fluorescence (AID 623;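 active = NADPH fluorescence slope more negative than the mean of all samples by about 3 SD, 99.7% confidence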;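 also: fluorescence intensity change per second fitted from 20 to 320 s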). Conditions: Recombinant KvBeta, NADPH fluorescence decrease slope, 10 min; at 10 µM; stronger effect = lower value.
In experiment [7] the target is Alpha-2C adrenergic receptor (Homo sapiens) (UniProt P18825). Nature of the experiment: modulators of alpha2C/GIRK thallium flux, primary screen, cell-based, HEK293 alpha2C/GIRK1/2 (AID 624;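 active = fluorescence slope after compound addition differing from the mean of all screened samples at 99.7% confidence, in either direction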;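 also: slope of fluorescence ratio to pre-addition baseline per second over 15 to 24 s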). Conditions: thallium flux BTC fluorescence, at 10 µM, actives lie on both sides.
Experiment [8] in a line: inhibitors of Chlamydomonas gravitaxis, primary screen, whole organism, Chlamydomonas reinhardtii, WT vs cilia-less mutant, absorbance, 96-well (AID 463189).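 Also: 0% = wild type cc124 cells in DMSO and 100% = ciliumless bld1 mutant cells.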 Conditions: OD600 absorbance, 2 days, at 10 µM, stronger effect = higher value.
A short description of experiment [9]: inhibitors of larval lipid processing in zebrafish, primary screen, whole organism, PED6 fluorescence, gall bladder and intestine (AID 686;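 active = a full or partial loss of lipid-probe fluorescence in the fish gall bladder, intestine or both, judged by eye; inactive = no fluorescence loss, or compound toxic to the fish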;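 also: larvae 5 to 7 days old with five fish per well; signal comes from phospholipase A2 cleavage of quenched PED6 carried via bile; overnight exposure to compound and PED6 before scoring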). Conditions: Zebrafish larvae PED6 lipid processing, fluorescence scoring; screened at 20 µM (by protocol).
A short description of experiment [10]: inhibitors of Sendai virus-induced IRF3 signaling, primary screen, TLR/RLR signaling modifier project, cell-based, Sendai virus stimulus, luciferase, 10K MLSCN set (AID 602276;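 active = inhibition at or above 50% at 10 µM; inactive = inhibition below 50%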;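 also: firefly luciferase from ISG56 promoter only with Renilla not read in this screen; 0% = Sendai virus plus DMSO and 100% = medium plus DMSO without virus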). Conditions: HEK293 RL24 IRF3 luciferase reporter, at 10 µM, stronger effect = higher value. Background: A reporter such as luciferase makes a cellular process visible.
A short description of experiment [11]: inhibitors of poly I:C-induced TLR3 signaling, primary screen, cell-based, poly I:C stimulus, luciferase, 10K MLSCN set (AID 602277;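 active = inhibition of the reporter signal at or above 50%; inactive = inhibition below 50%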). Conditions: HEK293-TLR3 RL24 IRF3 luciferase reporter, at 10 µM, stronger effect = higher value.
[12] abbreviates: measured here: cell density z-score.
[13] abbreviates: measured here: nuclear c-Myc green intensity z-score.
[14] abbreviates: measured here: nuclear pErk red intensity z-score, stronger effect = higher value.

The structures appear in SMILES notation. Where “and” joins values, the source holds several entries; their conditions need not be identical. Identical values can stand only once. Calls of active or inactive are those of the source.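 The calls were made as follows, unless noted: active = inhibition at or above 50% relative to wild type and mutant plate controls; inactive = inhibition below 50%.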

Usually inhibition stands for the change of the read-out against control, counted positive when it falls.

Chain of Voltage-gated potassium channel subunit beta-2 (Rattus norvegicus) (P62483 whole entry, looked up): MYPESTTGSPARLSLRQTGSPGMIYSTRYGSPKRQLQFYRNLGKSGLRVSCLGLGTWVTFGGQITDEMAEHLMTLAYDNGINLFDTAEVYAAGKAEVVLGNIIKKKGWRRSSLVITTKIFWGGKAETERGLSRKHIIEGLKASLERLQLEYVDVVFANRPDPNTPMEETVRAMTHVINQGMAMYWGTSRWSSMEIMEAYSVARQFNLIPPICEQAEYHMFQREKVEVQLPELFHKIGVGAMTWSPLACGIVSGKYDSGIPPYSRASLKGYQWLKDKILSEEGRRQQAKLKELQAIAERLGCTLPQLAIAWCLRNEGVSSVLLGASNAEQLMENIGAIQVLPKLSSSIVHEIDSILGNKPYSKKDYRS
Chain of Dual specificity protein phosphatase 6 (Homo sapiens) (Q16828 whole entry, looked up): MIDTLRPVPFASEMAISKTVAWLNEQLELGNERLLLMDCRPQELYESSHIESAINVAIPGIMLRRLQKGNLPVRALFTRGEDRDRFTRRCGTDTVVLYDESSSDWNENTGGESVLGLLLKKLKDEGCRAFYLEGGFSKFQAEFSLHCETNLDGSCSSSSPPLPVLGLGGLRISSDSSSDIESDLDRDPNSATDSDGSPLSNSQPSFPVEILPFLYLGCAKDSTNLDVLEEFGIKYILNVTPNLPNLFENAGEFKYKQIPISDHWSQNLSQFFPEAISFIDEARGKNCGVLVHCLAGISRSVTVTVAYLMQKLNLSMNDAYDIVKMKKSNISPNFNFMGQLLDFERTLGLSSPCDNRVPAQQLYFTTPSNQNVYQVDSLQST
Chain of Alpha-2C adrenergic receptor (Homo sapiens) (P18825 whole entry, looked up): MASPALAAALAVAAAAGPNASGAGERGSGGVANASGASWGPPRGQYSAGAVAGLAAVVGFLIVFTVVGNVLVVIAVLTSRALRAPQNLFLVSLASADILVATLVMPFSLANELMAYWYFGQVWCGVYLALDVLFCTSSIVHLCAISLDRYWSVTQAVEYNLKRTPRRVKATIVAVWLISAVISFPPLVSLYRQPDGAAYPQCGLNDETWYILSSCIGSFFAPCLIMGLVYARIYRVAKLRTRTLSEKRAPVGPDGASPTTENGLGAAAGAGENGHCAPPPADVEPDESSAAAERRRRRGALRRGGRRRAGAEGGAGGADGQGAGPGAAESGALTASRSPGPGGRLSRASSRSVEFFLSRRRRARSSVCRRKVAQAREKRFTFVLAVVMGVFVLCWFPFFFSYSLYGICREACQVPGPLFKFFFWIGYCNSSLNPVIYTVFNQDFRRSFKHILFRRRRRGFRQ

As for `Cc1ccc(N2C(=O)C3ON(c4ccccc4)C(c4ccncc4)C3C2=O)c(C)c1` (configuration not stated), the cell count in [1] is 326. The inhibition in experiment [1] is -7.9% (inactive); in experiment [2], -152% (inactive); in experiment [4] it was -12.3% (inactive); in experiment [8], 0.697% (inactive). In experiment [2], this molecule showed a nuclei count of 164%. Also, the z-score is 0.138 in experiment [3] (setting [12]), -0.827 in experiment [3] (setting [13]) and -0.00414 in [3] (setting [14]). The fluorescence slope in experiment [5] is -0.437 (inactive). In addition, the NADPH fluorescence slope in [6] was -0.000117 (inactive). Moreover, in experiment [7], the slope is 0.00457 (inactive).

In the case of `CCCc1cc(=O)oc2c(CN3CCN(C)CC3)c(O)c(Cl)cc12`, the cell count in experiment [1] was found to be 332. Further, the inhibition in [1] was 1.4% (inactive); in [2] it was 4.8% (inactive); in [4] it was 1.6e-07% (inactive); in experiment [8], -8.3% (inactive). Also, the nuclei count in [2] was 163%. Also, the z-score was 1.29 in experiment [3] (setting [12]), -0.833 in [3] (setting [13]) and -1.37 in experiment [3] (setting [14]). In [5], the fluorescence slope was -0.229 (inactive). Besides, in experiment [6], the NADPH fluorescence slope was -1.7e-05 (inactive). Further, the slope in experiment [7] was 0.00587 (inactive).

Consider `C=CCNc1nc(-c2cccc(OC)c2O)nc2ccccc12`, for which, in experiment [1], the cell count is 347. Further, the inhibition in [1] was 5.6% (inactive); in experiment [2] it was -92.9% (inactive); in experiment [4] it was 7.01% (inactive); in experiment [8], 1.52% (inactive). In [2], this molecule displayed a nuclei count of 101%. Also, the z-score in experiment [3] (setting [12]) is -0.736; in [3] (setting [13]) it was 0.355; in [3] (setting [14]) it was 1.19. Also, in experiment [5], the fluorescence slope was -0.415 (inactive). Also, the NADPH fluorescence slope in [6] is -0.000104 (inactive). Besides, in experiment [7], the slope is 0.00503 (inactive).

In the case of `CC(C)Cc1nc2n[nH]c(N)c2c2c1CCC2`, the cell count in [1] was 325. Moreover, the inhibition in experiment [1] is -3.7% (inactive); in experiment [2], -87.6% (inactive); in experiment [4], -1.75% (inactive); in experiment [8], 8.43% (inactive). In experiment [2], this molecule had a nuclei count of 149%. The z-score in [3] (setting [12]) was 0.414; in experiment [3] (setting [13]), -0.778; in [3] (setting [14]) it was -0.647. For the same molecule, in [5], the fluorescence slope was -0.43 (inactive). The NADPH fluorescence slope in experiment [6] is -8.3e-05 (inactive). Besides, the slope in experiment [7] was 0.0075 (inactive).

On to `CCC(=O)O[C@@H]1CC(=O)O[C@H](C)CC=CC=C[C@@H](O)[C@H](C)C[C@H](CC=O)[C@H](O[C@H]2O[C@H](C)[C@@H](O[C@H]3C[C@@](C)(O)[C@@H](OC(=O)CC)[C@H](C)O3)[C@H](N(C)C)[C@H]2O)[C@H]1OC`, for which the cell count in experiment [1] turned out to be 725. The inhibition is -0.7% (inactive) in experiment [1]; -105% (inactive) in experiment [2]; 11.3% (inactive) in experiment [4]; 66.6% (active) in experiment [8]; -13.3% (inactive) in experiment [10]; -27.4% (inactive) in experiment [11]. In experiment [2], this molecule came in with a nuclei count of 120%. The z-score in experiment [3] (setting [12]) is -0.528; in [3] (setting [13]) it was -0.404; in experiment [3] (setting [14]), -1.92. Also, the fluorescence slope in experiment [5] was -0.525 (inactive). In addition, in experiment [6], the NADPH fluorescence slope was -4.8e-05 (inactive). For the same molecule, the slope in experiment [7] was 0.00447 (inactive). In [9], the molecule was classed as inactive.

With `CC12CCC(C(=O)N(CCC#N)CCC#N)(CC1=O)C2(C)C` (configuration not stated), the cell count in experiment [1] stood at 311. The inhibition was 21.3% (inactive) in [1], -9% (inactive) in [2], -12.3% (inactive) in [4] and 20.6% (inactive) in experiment [8]. This molecule registered a nuclei count in [2] of 92.1%. The z-score was -0.914 in experiment [3] (setting [12]), 1.07 in [3] (setting [13]) and 1.43 in experiment [3] (setting [14]). The fluorescence slope in experiment [5] is -0.505 (inactive). For the same molecule, the NADPH fluorescence slope in experiment [6] was -9.3e-05 (inactive). In addition, the slope in [7] is 0.00706 (inactive).

On to `COc1cccc(-c2nc(NC(C)C)c3ccccc3n2)c1O`, for which the cell count in experiment [1] is 342. Also, the inhibition was -2.3% (inactive) in [1], -37.3% (inactive) in experiment [2], 1.6e-07% (inactive) in [4] and 75.4% (active) in [8]. The same molecule returned a nuclei count in [2] of 152%. In addition, the z-score was -0.0785 in experiment [3] (setting [12]), 0.53 in [3] (setting [13]) and 0.295 in experiment [3] (setting [14]). Further, in experiment [5], the fluorescence slope was -0.436 (inactive). Moreover, the NADPH fluorescence slope in experiment [6] was -0.000146 (inactive). Moreover, the slope in experiment [7] is 0.00488 (inactive).

Take `CNCCCN1c2ccccc2CCc2ccccc21`: the cell count in experiment [1] came to 539. The inhibition in experiment [1] is -8.9% (inactive); in [2], -27% (inactive); in experiment [4], 15.3% (inactive); in [8], -1.03% (inactive) and 0.865% (inactive); in experiment [10], 0.658% (inactive); in [11], 24.2% (inactive). For the same molecule, the nuclei count in experiment [2] worked out at 118%. Moreover, the values for the z-score in [3] (setting [12]), in experiment [3] (setting [13]) and in experiment [3] (setting [14]) were -1.38, -0.202 and 2.91, respectively. In addition, the fluorescence slope in [5] is -0.533 (inactive). In addition, the NADPH fluorescence slope in experiment [6] was -5.3e-05 (inactive). Also, in [7], the slope is 0.00468 (inactive). The result in experiment [9] was inactive.

Take `c1ccc2c(NCC3CCCO3)nc(-c3ccncc3)nc2c1` (configuration not stated): the cell count in experiment [1] worked out at 296. Moreover, the inhibition in experiment [1] was 1.9% (inactive); in experiment [2], -260% (inactive); in experiment [4], 1.48% (inactive); in experiment [8], 141% (active). In experiment [2], this molecule displayed a nuclei count of 134%. Moreover, the results for the z-score in experiment [3] (setting [12]), in experiment [3] (setting [13]) and in experiment [3] (setting [14]) were 0.349, -0.718 and -1.13, respectively. Also, the fluorescence slope in [5] was -0.516 (inactive). For the same molecule, in [6], the NADPH fluorescence slope is -3.7e-05 (inactive). In experiment [7], the slope is 0.00585 (inactive).

Take `CCCc1cc(=O)oc2c(CN3CCCC3)c(O)c(Cl)cc12`: the cell count in experiment [1] was determined as 371. The inhibition is -2.3% (inactive) in experiment [1], -95.9% (inactive) in experiment [2], 22.8% (inactive) in experiment [4] and -0.278% (inactive) in experiment [8]. For the same molecule, the nuclei count in experiment [2] turned out to be 144%. In addition, the z-score was 0.942 in experiment [3] (setting [12]), -0.732 in experiment [3] (setting [13]) and 0.231 in experiment [3] (setting [14]). The fluorescence slope in [5] was -0.172 (inactive). The NADPH fluorescence slope in experiment [6] was -2.5e-06 (inactive). Besides, in [7], the slope is 0.00449 (inactive).

As for `Cc1cccc(N(Cc2cc3ccccc3[nH]c2=O)C(=O)c2ccco2)c1C`, the cell count in [1] is 391. Besides, the inhibition in experiment [1] is -8.8% (inactive); in [2], -117% (inactive); in experiment [4], 12.3% (inactive); in experiment [8], 22.4% (inactive). For the same molecule, in experiment [2], the nuclei count was determined as 150%. In addition, the z-score in [3] (setting [12]) was 0.27; in experiment [3] (setting [13]), -0.684; in [3] (setting [14]), -0.0595. The fluorescence slope in [5] was -0.439 (inactive). For the same molecule, in experiment [6], the NADPH fluorescence slope was -0.000168 (inactive). Further, the slope in experiment [7] is 0.00782 (inactive).

As to `O=C(NCCCn1ccnc1)C(Cc1ccccc1)N1C(=O)c2ccccc2C1=O` (configuration not stated), the cell count in experiment [1] is 340. For the same molecule, the inhibition was -6.9% (inactive) in experiment [1], -73.9% (inactive) in experiment [2], 1.6e-07% (inactive) in [4] and 3.02% (inactive) in experiment [8]. This molecule also showed a nuclei count in experiment [2] of 125%. The z-score in experiment [3] (setting [12]) is 0.63; in [3] (setting [13]), -0.478; in experiment [3] (setting [14]) it was -0.334. The fluorescence slope in [5] was -0.46 (inactive). For the same molecule, the NADPH fluorescence slope in [6] is -0.000126 (inactive). The slope in experiment [7] is 0.00809 (inactive).

Turning to `COc1cccc(-c2nc(NC(C)(C)C)c3ccccc3n2)c1O`, the cell count in [1] was found to be 394. The inhibition is 0% (inactive) in [1], -39.6% (inactive) in experiment [2], -1.75% (inactive) in experiment [4] and 34.2% (inactive) in experiment [8]. In [2], the nuclei count worked out at 141%. The z-score was found to be 0.222 in experiment [3] (setting [12]), 0.227 in experiment [3] (setting [13]) and 0.927 in experiment [3] (setting [14]). In experiment [5], the fluorescence slope was -0.422 (inactive). Also, in experiment [6], the NADPH fluorescence slope was -0.000132 (inactive). In addition, the slope in [7] is 0.00293 (inactive).
